Assay outcomes (PubChem BioAssay)
MRP-1 activ: H69AR viability gain despite doxorubicin, primary screen, MRP-1 activator project, H69AR cells, CellTiter-Glo | viability rescue | viability increase, % at 10 µM | actives 0.61% (n = 140,000) | AID 799, 2007;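 active means viability gain under doxorubicin at or above a set limit, the compound median plus 3 SD, cut at about 4.7% in these data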;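 further: MRP-1 overexpressing cells given doxorubicin 25 µM after compound pretreatment; 18-22 h compound pretreatment then 72 h with doxorubicin before readout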
Phagocytosis inh: inhibitors of macrophage phagocytosis, primary screen, imaging, J774A.1 cells, IgG beads. AID 1029, 2008. actives 0.07% (n = 110,000). inhibition, % at 5 µM. J774A.1 macrophage IgG-bead phagocytosis;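 active means inhibition above the mean of the plate negative controls plus 5 SD, cut at about 13% in these data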;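 further: phagocytic index as fraction of beads internalized from green versus red external bead signal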
MRP resist rev: reversal of MRP1-mediated doxorubicin resistance, primary screen, H69AR cells, doxorubicin co-treatment; H69AR cells + 2 uM doxorubicin, CellTiter-Glo, 72 h; differential viability (reversal), % at 10 µM; actives 0.04% (n = 85,000);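 active means viability drop by adding the cancer drug above about 55%, with treated viability meeting a 40% cutoff, limit read from the data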;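 further: larger differential means the compound sensitizes cells more to doxorubicin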
Each line names hits and unclear results; the compound was inactive in the other large screens; [ ] = another dose, or the depositor's remark. Only some compounds are listed: those with a hit (about 0.72% of all), similar ones and a draw of the others.

CCOC(=O)c1nnc(-c2ccccc2)nc1Oc1ccccc1Cl	MRP-1 activ 5.2 (no result: MRP resist rev)
Cc1ccc(/C=C2\SC(=S)N(CCCC(=O)Nc3nccs3)C2=O)cc1	MRP-1 activ 5.3 (no result: MRP resist rev)
COc1ccc(N(C(=O)Cn2nnc3ccccc32)C2(C(=O)NC3CCCC3)CCCCC2)cc1	none (no result: Phagocytosis inh, MRP resist rev)
O=C(O)CCc1ccc(-c2cccs2)n1NC(=O)c1ccc(Cl)cc1	Phagocytosis inh 79
CCOC(=O)C(C(=O)Nc1cccc(C)n1)C1CCCCC1 (configuration not stated)	none
COC(=O)c1c(N2C(=O)[C@H]3[C@@H](C2=O)[C@]2(C(=O)Nc4c(C)cccc42)N2CCC[C@@H]32)sc(C)c1C	none (no result: MRP resist rev)
O=C(Nc1ncc(Cc2ccc(SC(F)F)cc2)s1)c1ccc(OC(F)F)cc1	none (no result: MRP resist rev)
CC1(C)Oc2ccc(C#N)cc2[C@@H](N2CCCC2=O)[C@@H]1O	none (no result: Phagocytosis inh, MRP resist rev)
C=CCN(CC=C)CC(O)CN(c1cc([N+](=O)[O-])ccc1OC)S(=O)(=O)c1ccccc1 (configuration not stated)	none (no result: MRP resist rev)
CCOC(=O)c1nnc(-c2ccccc2)nc1NC	none (no result: Phagocytosis inh, MRP resist rev)
N#Cc1nc(COc2ccc(F)cc2)oc1N1CCC(Cc2ccccc2)CC1	MRP-1 activ 5.3
CCCCN(C(=O)CSc1nnc(-c2ccccc2OC)n1C)c1c(N)n(Cc2ccccc2)c(=O)[nH]c1=O	none (no result: MRP resist rev)
Cc1ccc(/C=C2\SC(=S)N(CCCC(=O)Nc3ccccn3)C2=O)cc1	MRP-1 activ 6.8 (no result: Phagocytosis inh, MRP resist rev)
Cc1ccc(C(=O)CSc2cnc3ccccc3n2)cc1C	none (no result: MRP resist rev)
Cc1cccc(OCCNc2cc(N3CCN(CCO)CC3)ccc2[N+](=O)[O-])c1	none (no result: MRP resist rev)
CC1(C)Cc2c(sc3nnn(Cc4ccc(Cl)cc4)c(=O)c23)CO1	MRP-1 activ 7.4, Phagocytosis inh 38[artifact] (no result: MRP resist rev)
CCOC(=O)C(C(=O)Nc1ccccn1)C1CCCCC1 (configuration not stated)	none
CCCOc1ccc(CSC2=NCCN2)cc1[N+](=O)[O-]	none (no result: MRP resist rev)
Cc1ccc(Nc2nnc(-c3ccc(N4CCOCC4)c([N+](=O)[O-])c3)c3ccccc23)cc1	MRP-1 activ 5.2 (no result: MRP resist rev)
O=c1ccc2ccc(Oc3ccc([N+](=O)[O-])cc3[N+](=O)[O-])cc2o1	none (no result: Phagocytosis inh, MRP resist rev)
CC(C)OCCCNC(=O)CCC(=O)NNc1nc2ccccc2c2nc(-c3ccccc3)nn12	none (no result: MRP resist rev)
CCOC(=O)c1c(NC(=O)CSc2nc3ccccc3s2)sc(C)c1C	none (no result: MRP resist rev)
COC(=O)c1ccc(OC(=O)c2ccccc2F)cc1	none (no result: MRP resist rev)
COc1ccc(-c2nc(-c3cccc(C)c3)no2)cc1OC	MRP-1 activ 5.5 (no result: Phagocytosis inh)
COc1ccc(Cl)cc1NC(=O)CSc1nnc(COc2ccccc2)n1N	MRP-1 activ 7.8
CCOC(=O)c1[nH]c2cc(OC)c(OC)cc2c1N	MRP-1 activ 8.5
CC12CCC(C/C1=N\N=C1\NC(=O)/C(=C\c3ccc(Cl)cc3)S1)C2(C)C (configuration not stated)	none (no result: MRP resist rev)
N#Cc1nc(COc2ccc(Br)cc2)oc1NCCN1CCOCC1	MRP-1 activ 7.7 (no result: MRP resist rev)
CC(C)CC(=O)OCC(=O)Nc1ccccc1Sc1ccccc1	none (no result: MRP resist rev)
COc1cccc(/C=N/n2cnc3ccccc32)c1OC	none
Cc1ccc(/C=C/C(=O)c2ccccc(=O)c2O)cc1C	none (no result: MRP resist rev)
COc1ccccc1-c1csc(NC(=O)c2cc(-c3cccs3)nc3ccccc23)n1	none (no result: Phagocytosis inh, MRP resist rev)
O=[N+]([O-])c1ccc(OCC(O)CN2CCN(c3ccccc3F)CC2)cc1 (configuration not stated)	none (no result: MRP resist rev)
Cc1cc(C(=O)COC(=O)c2ccc[nH]c2=O)c(C)n1-c1ccc(F)cc1	none (no result: MRP resist rev)
COc1ccccc1NC(=O)c1ccc(NS(=O)(=O)c2ccc(F)c(F)c2F)cc1	none (no result: Phagocytosis inh, MRP resist rev)
Cc1sc2ncnc(Sc3ccccc3C(=O)Nc3ccccc3Cl)c2c1C	none (no result: MRP resist rev)
CCOC(=O)N1CCC(Nc2c(OCC)c(=O)c2=O)CC1	none
COc1ccc2c(Cl)c(C(=O)NN)sc2c1	none (no result: MRP resist rev)
Cc1cccc(N2CCN(C(=O)c3ccoc3C)CC2)c1C	none (no result: Phagocytosis inh, MRP resist rev)
COc1ccc(CSC2=NCCN2)cc1Cl	MRP-1 activ 9.7
CCOC(=O)N1CCN(C(=O)COc2cccc3c2CCN(Cc2ccccc2F)C3=O)CC1	none (no result: MRP resist rev)
Cc1ccc2c(c1)c1c3n2CCN(C(=O)C2CC2)C3CCC1 (configuration not stated)	none (no result: Phagocytosis inh)
Cc1nc([N+](=O)[O-])c(Br)n1CC(=O)c1ccccc1	none
CCc1ccc(OCC(=O)Nc2ccc(-c3nc4ccccc4o3)c(O)c2)cc1	none (no result: Phagocytosis inh)
O=C1c2cccc(OCc3ccc(F)cc3)c2CCN1Cc1ccc(F)cc1	MRP-1 activ 5.6 (no result: MRP resist rev)
CCCCNC(=O)CNC(=S)N(CCCN1CCOCC1)Cc1cccs1	none (no result: MRP resist rev)
COc1cc(NS(=O)(=O)c2ccc(N/C=C(\C#N)c3nc4cc(Cl)ccc4o3)cc2)nc(OC)n1	MRP-1 activ 4.9 (no result: MRP resist rev)
Cc1ccc(CN2CCc3c(OCc4ccc(F)cc4)cccc3C2=O)cc1	none (no result: MRP resist rev)
CCc1ccc(/C=C2\SC(=S)N(CCCC(=O)Nc3nccs3)C2=O)cc1	none (no result: MRP resist rev)
Cc1noc(/C=C/N(C)C)c1S(=O)(=O)N1CCCC(C(=O)NC(C)c2ccccc2)C1 (configuration not stated)	none (no result: Phagocytosis inh)
O=C(CC1CS(=O)(=O)CC1CC(=O)Oc1ccccc1F)Oc1ccccc1F (configuration not stated)	none (no result: MRP resist rev)
CC1CCC(NC(=O)Cn2c3c(c(-c4ccccc4Cl)cc2=O)CCC3)CC1 (configuration not stated)	MRP-1 activ 8.2
CCOC(=O)c1[nH]c2ccc(C)cc2c1N	none (no result: Phagocytosis inh)
CC(C)CCNC(=O)Cn1c2c(c(-c3ccccc3Cl)cc1=O)CCC2	none
Cn1c(N)c(C(=O)COC(=O)c2cc(C3CC3)nc3ccccc23)c(=O)n(Cc2ccccc2)c1=O	MRP-1 activ 5.3 (no result: Phagocytosis inh, MRP resist rev)
CCOC(=O)C(C(=O)Nc1nccs1)C1CCCCC1 (configuration not stated)	MRP-1 activ 4.7
CCOC(=O)C1CCCN(Cc2ccc(OC)cc2OC)C1 (configuration not stated)	MRP-1 activ 30
O=c1[nH]c2ccccc2nc1-c1cccs1	none
C=CCN(C(=O)c1cccc(S(=O)(=O)N2CCN(C)CC2)c1)c1nc(-c2ccccc2)cs1	none (no result: MRP resist rev)
Cc1noc(/C=C/N(C)C)c1S(=O)(=O)N1CCCC(C(=O)NC2CCCCC2C)C1 (configuration not stated)	MRP-1 activ 8.6
Fc1cccc(-c2cc3nc(-c4ccccc4)cc(N4CCC5(CC4)OCCO5)n3n2)c1	MRP-1 activ 6.1 (no result: Phagocytosis inh)
O=C(O)CCc1ccc(-c2cccs2)n1NC(=O)c1ccc(Cl)cc1Cl	none
COc1ccc2c(c1)C1CC(C)(NC(=O)C1S(=O)(=O)c1ccc(F)cc1)O2 (configuration not stated)	none (no result: MRP resist rev)
COc1ccc(-c2csc(NC(=O)c3cc(-c4cccs4)nc4ccccc34)n2)c(OC)c1	MRP-1 activ 4.8 (no result: MRP resist rev)
COc1ccc(NC(=O)c2c(F)cccc2F)cc1S(=O)(=O)Nc1ccc(Br)cc1	MRP-1 activ 6.3 (no result: MRP resist rev)
CN1C(=S)N(c2ccccc2)C(=O)/C1=C/c1ccco1	none (no result: MRP resist rev)
O=C(NCc1ccc(Cl)cc1)C(=O)NCC1OCCN1C(=O)c1cccs1 (configuration not stated)	MRP-1 activ 6.4 (no result: MRP resist rev)
N#Cc1nc(COc2ccc(F)cc2)oc1NCCN1CCOCC1	none
